Consider 14 compounds from PubChem BioAssay (NCI).

Some test systems named below: SK-MEL-2 melanoma; EKVX NSCLC; SN12C renal; UO-31 renal; TK-10 renal; CAKI-1 renal; CCRF-CEM leukemia; MOLT-4 leukemia; ACHN renal; A498 renal.
Common to all, as to test: NCI-60 one-dose screen, 48 h (100 = growth as untreated, 0 = no growth, -100 = all killed)
Common to all, as to details: 10 µM unless noted

Compounds without any hit were thinned out: in the full panel of roughly 83,000, 20% have a hit.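 Results are percent growth after 48 hours of single-concentration exposure. 100 means growth as in untreated cells, lower positive values show inhibition; negative values down to -100 show cell death.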 Unmarked numbers belong to inactive results. Activity calls are given as the source filed them. How the source made its calls: active means growth percent below 10; inactive means the rest.

With `Cc1cccc2c(=O)c3c(sc12)c(NCCCN)nc1ccccc13`, the growth is 89.2% in the experiment with SK-MEL-2 melanoma; 40.6% in the experiment on EKVX NSCLC; 22.1% with SN12C renal; 19.6% in the experiment with UO-31 renal; 29% in the experiment on TK-10 renal; 4.76% (active) in the experiment with CAKI-1 renal. For the same compound, the growth is 2.89% (active) with CCRF-CEM leukemia and -18.3% (active) in the experiment with MOLT-4 leukemia.

With `COc1cc(-c2nc(Nc3nc4ccccc4[nH]3)nc(N)c2C#N)cc(OC)c1OC`, the growth in the experiment on SK-MEL-2 melanoma was 59.2%; with EKVX NSCLC it was 74.5%; with SN12C renal, 92.8%; in the experiment on UO-31 renal, 69.9%; with ACHN renal it was 61.7%; in the experiment on CAKI-1 renal, 56.9%. In addition, in the experiment on CCRF-CEM leukemia, the growth is 70.1%.

On to `O=C(C[Si](CC(=O)c1cccc(C(F)(F)F)c1)CC(=O)c1cccc(C(F)(F)F)c1)c1cccc(C(F)(F)F)c1`, for which the growth in the experiment on SK-MEL-2 melanoma is 94.1%; in the experiment on EKVX NSCLC, 36.7%; in the experiment with SN12C renal, 69.5%; in the experiment with UO-31 renal, 31.4%; with ACHN renal, 79.1%; in the experiment with CAKI-1 renal, 41.7%. Also, the growth is 60.4% in the experiment on A498 renal, 14.4% in the experiment on CCRF-CEM leukemia and -19.2% (active) with MOLT-4 leukemia.

In the case of `COc1ccc(-c2nc3sccn3c2/C=C/C(=O)c2cc(OC)c(OC)c(OC)c2)cc1OC`, the growth in the experiment with SK-MEL-2 melanoma is -7.87% (active); in the experiment with EKVX NSCLC it was 34.3%; in the experiment with SN12C renal it was 40.3%; with UO-31 renal it was 14%; in the experiment on ACHN renal it was 21.4%; in the experiment on CAKI-1 renal, 3.29% (active). The values for the growth with A498 renal, in the experiment on CCRF-CEM leukemia and in the experiment on MOLT-4 leukemia were -2.58% (active), 21.6% and 31.4%, respectively.

On to `Cc1nn(CC(=O)O)c2c1C(=O)CC(C)(C)C2`, for which the growth with SK-MEL-2 melanoma is 113%; with EKVX NSCLC, 105%; in the experiment with SN12C renal, 101%; in the experiment with UO-31 renal, 74%; in the experiment on ACHN renal it was 126%; in the experiment with CAKI-1 renal, 97.4%. Further, the growth in the experiment with A498 renal was 97.8%; with CCRF-CEM leukemia, 99.6%; with MOLT-4 leukemia it was 81.1%.

Turning to `O=c1c2c(=NCCN3CCCC3)cc3c(=O)n(CCCN4CCOCC4)c(=O)c4c(-c5ccc(CN6CCCC6)cc5)cc(c(O)n1CCCN1CCOCC1)c2c4-3`, the growth is -40.8% (active) in the experiment with SK-MEL-2 melanoma; -37% (active) in the experiment with EKVX NSCLC; -25.5% (active) in the experiment with SN12C renal; -6.74% (active) in the experiment on UO-31 renal; -4.38% (active) in the experiment on ACHN renal; 0.0079% (active) in the experiment with CAKI-1 renal. For the same compound, the values for the growth in the experiment with A498 renal, in the experiment with CCRF-CEM leukemia and in the experiment with MOLT-4 leukemia were -85% (active), -4.42% (active) and 0.115% (active), respectively.

`COc1cc(-c2nc(SC(C)C)nc(Nc3ccccc3C)c2C#N)cc(OC)c1OC`: the growth was 103% with SK-MEL-2 melanoma; 102% with EKVX NSCLC; 104% with SN12C renal; 86.3% with UO-31 renal; 101% in the experiment with ACHN renal; 94.1% in the experiment on CAKI-1 renal. In addition, the growth is 88.4% in the experiment with A498 renal, 103% in the experiment on CCRF-CEM leukemia and 110% in the experiment on MOLT-4 leukemia.

With `O=C1C(N2CCOCC2)=Cc2cccc3cccc1c23`, the growth with SK-MEL-2 melanoma was 110%; in the experiment with EKVX NSCLC, 60.9%; with SN12C renal, 106%; with UO-31 renal, 88.9%; in the experiment with ACHN renal, 96.3%; in the experiment with CAKI-1 renal, 108%. Moreover, the growth in the experiment with A498 renal is 84.3%; with CCRF-CEM leukemia, 102%; in the experiment on MOLT-4 leukemia, 18.2%.

Take `COc1cc(-c2nc(SC(C)C)nc(Nc3cccc(C)c3)c2C#N)cc(OC)c1OC`: the growth in the experiment with SK-MEL-2 melanoma is 118%; in the experiment on EKVX NSCLC, 109%; in the experiment with SN12C renal, 102%; in the experiment with UO-31 renal, 84.8%; in the experiment with ACHN renal, 103%; in the experiment on CAKI-1 renal it was 94.5%. In addition, the growth in the experiment with A498 renal is 102%; in the experiment with CCRF-CEM leukemia it was 104%; in the experiment on MOLT-4 leukemia it was 93.5%.

For `FC(F)(F)c1ccc2c(c1)n1cnnc1c1nncn21`, the growth in the experiment with SK-MEL-2 melanoma is 112%; in the experiment on EKVX NSCLC, 94.4%; with SN12C renal, 106%; in the experiment on UO-31 renal, 87.6%; with ACHN renal, 112%; with CAKI-1 renal it was 97%. In addition, the results for the growth with A498 renal and in the experiment on MOLT-4 leukemia were 94.7% and 96.4%, respectively.

With `Cc1cc(C)c(S(=O)O)c(C)c1`, the growth was 97.8% with SK-MEL-2 melanoma; 105% in the experiment on EKVX NSCLC; 108% with SN12C renal; 110% in the experiment on UO-31 renal; 104% in the experiment with TK-10 renal; 99% in the experiment on CAKI-1 renal. The growth is 92.7% in the experiment on A498 renal, 94% in the experiment on CCRF-CEM leukemia and 109% in the experiment on MOLT-4 leukemia.

Regarding `CN(C)c1ccc(/C=C(\C#N)c2cc3ccccc3n2C)cc1`, the growth was 54.7% in the experiment on SK-MEL-2 melanoma; 41.6% in the experiment with EKVX NSCLC; 38.7% in the experiment on SN12C renal; 51.7% with UO-31 renal; 38.9% in the experiment with ACHN renal; 30.7% in the experiment on CAKI-1 renal. The growth is -9.38% (active) in the experiment with A498 renal, 19.1% with CCRF-CEM leukemia and 21.6% in the experiment on MOLT-4 leukemia.

Turning to `COc1ccc(-c2nn(-c3ccc(NC(=O)c4ccc(Cl)c(Cl)c4)cc3)cc2-c2ccncc2)cc1Cl`, the growth is 43.5% in the experiment with SK-MEL-2 melanoma; 56.4% in the experiment on EKVX NSCLC; 80.5% with SN12C renal; 2.82% (active) in the experiment with UO-31 renal; 52.6% with ACHN renal; -13.7% (active) in the experiment on CAKI-1 renal. Further, the growth was -0.135% (active) in the experiment with A498 renal, 37.4% in the experiment with CCRF-CEM leukemia and 13.8% in the experiment on MOLT-4 leukemia.

Regarding `COc1cccc(C2C3=C(COC3=O)N(CCO)c3cc4c(cc32)OCO4)c1` (configuration not stated), the growth in the experiment on SK-MEL-2 melanoma is 33%; with EKVX NSCLC it was 36.2%; in the experiment with SN12C renal, 46.7%; in the experiment on UO-31 renal it was 57.7%; with TK-10 renal, 59.8%; in the experiment with CAKI-1 renal, 30%. Besides, the growth is -5.85% (active) in the experiment on A498 renal, 21.3% in the experiment with CCRF-CEM leukemia and 27.1% with MOLT-4 leukemia.
